Inconclusive results are not listed. Active and inactive are the calls of the source. The calls were made as follows: active = hit-call score of the fitted dose curve at least 0.9, where 1 is the maximum; inconclusive = response in the unintended direction; inactive = score below 0.9.
What follows are compounds tested against Nuclear receptor subfamily 1 group I member 2 (Homo sapiens) (UniProt O75469) (assay: ATG_PXR_TRANS: Attagene TRANS-FACTORIAL HepG2 Assay for human Pregnane X Receptor (PXR) (AID 2283008)).
Procedure, shortened: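 Multiplexed TRANS reporter panel in HepG2; this component tracks PXR-Gal4-driven reporter mRNA after 24 h dosing, measured by RT-PCR with capillary electrophoresis fluorescence, fitted against DMSO.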

Chain of Nuclear receptor subfamily 1 group I member 2 (Homo sapiens) (O75469 whole entry, looked up, the tested form may be a part): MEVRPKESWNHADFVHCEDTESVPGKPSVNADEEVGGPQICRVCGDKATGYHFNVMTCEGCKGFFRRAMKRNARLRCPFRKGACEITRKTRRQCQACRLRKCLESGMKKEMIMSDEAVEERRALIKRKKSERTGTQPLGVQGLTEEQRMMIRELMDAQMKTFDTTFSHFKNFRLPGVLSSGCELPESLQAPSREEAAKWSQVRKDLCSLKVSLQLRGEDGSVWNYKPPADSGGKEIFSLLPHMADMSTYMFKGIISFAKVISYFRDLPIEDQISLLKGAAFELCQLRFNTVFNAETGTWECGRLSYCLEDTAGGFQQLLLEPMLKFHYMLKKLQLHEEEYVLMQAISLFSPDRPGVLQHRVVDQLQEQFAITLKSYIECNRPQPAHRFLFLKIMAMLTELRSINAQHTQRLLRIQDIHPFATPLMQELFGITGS

Compound | outcome | AC50
CCOC(=O)CC(=O)C(F)(F)C(F)(F)F | inactive | –
CC(O)C#CC(C)O (centres undefined) | inactive | –
CCN(CC)c1ccc(C=O)c(O)c1 | inactive | –
FC(F)(F)C(F)(F)C(F)(F)CC1CO1 (centres undefined) | inactive | –
OCC(O)CC(F)(F)C(F)(F)C(F)(F)C(F)(F)F (centres undefined) | inactive | –
NC(O)(C(F)(F)F)C(F)(F)F | inactive | –
FC(F)(F)C(F)(F)C(F)(F)C(F)(F)C(F)(F)C(F)(F)CC[Si](Cl)(Cl)Cl | inactive | –
O=C=NCc1cccc(CN=C=O)c1 | inactive | –
Cc1cc(O)c(C(C)(C)C)cc1C(C)(C)C | – | 3470 nM (active)
CCCCCCCCCCCCC[N+](C)(C)Cc1ccccc1 | inactive | –
CCn1c2ccccc2c2ccccc21 | – | 10300 nM (active)
C=CC(=O)OCC(F)(F)C(F)(F)C(F)(F)COC(=O)C=C | inactive | –
COC(F)(C(F)F)C(F)(F)F (centres undefined) | inactive | –
CC1=CC2C3C=CC(C3)C2C1C (centres undefined) | – | 387 nM (active)
CC(C)(C)C(=O)C1C(=O)c2ccccc2C1=O | – | 22400 nM (active)
O=S(=O)(O)CCC(F)(F)C(F)(F)C(F)(F)C(F)(F)F | inactive | –
O=S(=O)(OCC(F)(F)F)C(F)(F)C(F)(F)C(F)(F)C(F)(F)F | inactive | –
CCCCCCCC/C=C\CCCCCCCC(=O)N(C)CC(=O)O | inactive | –
OCC(F)(F)C(F)(F)C(F)(F)C(F)(F)C(F)(F)C(F)(F)CO | inactive | –
O=C=Nc1cccc2c(N=C=O)cccc12 | – | 628 nM (active)
CC(C)(C)c1cc(CCC(=O)NCCCCCCNC(=O)CCc2cc(C(C)(C)C)c(O)c(C(C)(C)C)c2)cc(C(C)(C)C)c1O | – | 82.3 nM (active)
CCN(CC)c1ccc2c(c1)Oc1cc(N(CC)CC)ccc1C21OC(=O)c2ccccc21 | – | 348 nM (active)
Oc1ccc2c(c1)CCC2 | inactive | –
Cc1cnccn1 | inactive | –
Nc1cc([N+](=O)[O-])cc(Cl)c1O | inactive | –
OCCCC(F)(F)C(F)(F)C(F)(F)C(F)(F)C(F)(F)C(F)(F)C(F)(F)C(F)(F)F | inactive | –
O=C(O)C(F)(F)C(F)(F)C(F)(F)OC(F)(F)F | inactive | –
CCN=C1C=CC(=C(c2ccc(N(CC)CC)cc2)c2ccc(N(CC)CC)cc2)c2ccccc21 | inactive | –
CCN(CC)c1ccc(C=O)cc1 | – | 27700 nM (active)

— PubChem BioAssay (EPA / NIEHS)
